The source made the active and inactive calls. Rule as the data show it: active = inhibition above about 31%; inactive = the rest.
Assay: MRP1 drug-resistance reversers in H69AR cells – cell-based, doxorubicin co-treatment, pilot screen (AID 601)
Settings: H69AR cells, CellTiter-Glo, 72 h; compound alone cytotoxicity; at 10 µM
In the case of COC(=O)c1cc(O)c(OCc2ccccc2)c(O)c1, the viability is reported as 94.3%. With O=C(c1ccc(Br)o1)N(c1ccc(Br)cc1)C1C=CS(=O)(=O)C1 (stereo unspecified) the viability was 87%. Cc1nn(-c2ccccc2)c(C)c1C(=O)OCC(=O)c1c(N)n(CC(C)C)c(=O)n(C)c1=O showed a viability of 77.8%. Compound CC(=O)N1CCc2cc(S(=O)(=O)NC(C(=O)NCc3ccccc3)C(C)C)ccc21 (stereo unspecified) has a viability of 102%. N#CC1=C(N)Oc2n[nH]c(-c3cccs3)c2C1c1cccs1 (stereo unspecified) showed a viability of 83.8%. Cc1cc(C(=O)CN2C(=O)c3ccccc3C2=O)c(C)n1Cc1cccs1 showed a viability of 86.3%. In the case of CCc1nnc(NC(=O)C2CCCN2S(=O)(=O)c2ccc(C)cc2)s1 (stereo unspecified), the viability is reported as 117%. Compound COC(=O)C1=C(C)C(c2cccs2)NC(=O)N1C (stereo unspecified) has a viability of 95.3%. Compound CCOC(=O)CSc1nnc([C@H](C)NC(=O)OC(C)(C)C)o1 has a viability of 106%. O=C1CC(N2CCN(c3ccc(Cl)c(Cl)c3)CC2)C(=O)N1 (stereo unspecified) gave a viability of 107%. For CCC(C)(C)n1nnnc1C(c1ccncc1)N1CCN(c2cccc(OC)c2)CC1 (stereo unspecified), the viability was 85.3%. In the case of COc1cccc(C(=O)OCn2nnc3ccccc3c2=O)c1, the viability is reported as 114%. Compound O=C(O)CCc1ccc(-c2ccc(F)cc2)n1CC(=O)O has a viability of 98%. In the case of COC(=O)c1ccccc1S(=O)(=O)N(CCCO)Cc1cc2c(C)ccc(C)c2[nH]c1=O, the viability is reported as 79.3%. Work on COC(=O)c1ccc(-c2ccc(CNCC(O)c3ccccc3)o2)cc1 (stereo unspecified) yielded a viability of 101%. COC(=O)Nc1ccc(S(=O)(=O)N2CCN(c3ccc(F)cc3)CC2)cc1 showed a viability of 97.1%. With O=C(Nc1ccc(O)cc1)C1CCCN1S(=O)(=O)c1ccc(F)cc1 (stereo unspecified) the viability was 97.3%. In the case of CCc1ccc(C=NC23CN4CN(CN(C4)C2)C3)s1, the viability is reported as 105%. Work on Cc1nnc(SCC(=O)N2c3ccccc3CC2C)s1 (stereo unspecified) yielded a viability of 92%. COc1ccccc1S(=O)(=O)n1cc(Cc2ccccc2)c(N)n1 showed a viability of 104%.

Assay: yeast transport mutant growth inhibition pilot in 384-well plates, post-Golgi transport modulator project (AID 636)
Settings: absorbance 615 nm, about 18 h, stronger effect = higher value
In the case of O=S(=O)(Nc1ccc(Cc2ccncc2)cc1)N1CCCC1, the inhibition is reported as -3.92% (inactive). In the case of CCn1c(=O)cc(OCC(=O)NCCCN2CC(C)CC(C)C2)c2ccccc21 (stereo unspecified), the inhibition is reported as -7.24% (inactive). With Nn1c(SCC(=O)Nc2ccc3c(c2)OCO3)nnc1C1CC1 the inhibition was -5.41% (inactive). With CCOP(=O)(c1ccc(N(C)C)cc1)C(O)c1ccccc1OC (stereo unspecified) the inhibition was -1.07% (inactive). In the case of COc1ccc(C(=O)N2CCSC2=S)cc1OC, the inhibition is reported as -2.21% (inactive). For O=c1c2nnn(Cc3ccccc3)c2ncn1-c1ccccc1, the inhibition was -6.27% (inactive). With CCOc1ccc(NC(=O)CN(C)S(=O)(=O)c2cccs2)cc1 the inhibition was -3.2% (inactive). In the case of O=c1[nH]c(SCc2cc(=O)n3ccccc3n2)nc2c1CCC2, the inhibition is reported as -2.76% (inactive). With Cc1ccc(O)c(NC(=O)COc2cc(C)ccc2C)c1 the inhibition was -1.97% (inactive). In the case of N#Cc1cc2sc3nnc(-c4ccncc4)n3c2cc1C#N, the inhibition is reported as -1.71% (inactive). With CCOc1cc(C2c3c(n[nH]c3C)C(=O)N2c2ccc(Br)cc2)ccc1O (stereo unspecified) the inhibition was -4.27% (inactive). With Cc1cc(NC(=O)CSc2ccc(Cl)cc2)no1 the inhibition was -0.66% (inactive). With CC(C)[C@H](NC(=O)NC1CCCC1)C(=O)O the inhibition was -0.52% (inactive). With CCOC(=O)c1[nH]c2ccc(OC)cc2c1NC(=O)CCN1CCC(C)CC1 the inhibition was -3.12% (inactive). For CCc1nc(C)c(-c2ccccc2)c(=O)[nH]1, the inhibition was -3.2% (inactive). In the case of CN(C)c1ccc(NC(=O)CSCc2nc3c(nnn3Cc3ccc(F)cc3)c(=O)[nH]2)cc1, the inhibition is reported as -6.49% (inactive). With COc1ccc(C2CC(=O)c3cnc(NC(=O)c4ccccc4OC)nc3C2)c(OC)c1 (stereo unspecified) the inhibition was -5.07% (inactive). In the case of Cc1cnc(NC(=O)CSc2nc3ccccc3c(=O)[nH]2)s1, the inhibition is reported as -3.07% (inactive). In the case of CCCOc1ccc(OCCSc2ncccn2)cc1, the inhibition is reported as -6.67% (inactive). In the case of Cc1nnc(C)c2c(C)n(-c3ccc(Br)cc3)c(C)c12, the inhibition is reported as -7.07% (inactive). In the case of COC(=O)c1cc(O)c(OCc2ccccc2)c(O)c1, the inhibition is reported as 2.63% (inactive). In the case of O=C(c1ccc(Br)o1)N(c1ccc(Br)cc1)C1C=CS(=O)(=O)C1 (stereo unspecified), the inhibition is reported as 5% (inactive). With Cc1nn(-c2ccccc2)c(C)c1C(=O)OCC(=O)c1c(N)n(CC(C)C)c(=O)n(C)c1=O the inhibition was -8.4% (inactive). For CC(=O)N1CCc2cc(S(=O)(=O)NC(C(=O)NCc3ccccc3)C(C)C)ccc21 (stereo unspecified), the inhibition was -2.5% (inactive). In the case of N#CC1=C(N)Oc2n[nH]c(-c3cccs3)c2C1c1cccs1 (stereo unspecified), the inhibition is reported as -3.73% (inactive). For Cc1cc(C(=O)CN2C(=O)c3ccccc3C2=O)c(C)n1Cc1cccs1, the inhibition was -9.45% (inactive).

Source: PubChem BioAssay
